In all, about 50,000 compounds went through this assay and about 800 (1.6%) showed an effect of 50% or more. Shown is part of a subset that was picked to be rich in strong results.

Bcl-2-like protein 10 (Homo sapiens), sequence (Q9HD36 whole entry, looked up): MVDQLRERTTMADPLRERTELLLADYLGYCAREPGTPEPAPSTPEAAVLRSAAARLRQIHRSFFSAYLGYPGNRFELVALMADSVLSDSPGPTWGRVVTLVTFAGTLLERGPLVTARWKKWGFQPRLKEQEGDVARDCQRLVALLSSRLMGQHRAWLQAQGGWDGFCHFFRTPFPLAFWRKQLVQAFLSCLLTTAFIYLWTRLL

The assay addresses Bcl-2-like protein 10 (Homo sapiens) (UniProt Q9HD36). In words: Phenotype converters, Bcl-B/TR3 peptide binding displacement, primary biochemical FP (AID 1240).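 Note: 0% = Bcl-B with tracer peptide and DMSO and 100% = tracer peptide lacking Bcl-B.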 Conditions: GST-Bcl-B / FITC-TR3 peptide fluorescence polarization; stronger effect = higher value; compound at 3.75 mg/L. For orientation: In fluorescence polarisation assays a small probe gives low polarisation when free and higher when bound to something large.
`CCOCCOC(=O)C1=C(C)NC2=C(C(=O)CC(C)(C)C2)C1c1cccc(Cl)c1Cl` (stereo unspecified): the displacement was found to be 3.1%.

As for `O=C(N=Nc1c(O)[nH]c2ccc(Br)cc12)c1ccc([N+](=O)[O-])cc1`, the displacement turned out to be 6.8%.

On to `O=C(O)CSc1nnc(-c2ccco2)n1-c1ccccc1`, for which the displacement came to 0.4%.

`CCOP(=O)(OCC)C(Nc1ccccc1)c1ccc2c(c1)OCO2` (stereo unspecified): the displacement is 13.6%.

Turning to `CNc1cc([N+](=O)[O-])ccc1N/C=C\C(=O)c1ccc2c(c1)OCO2`, the displacement was determined as 97.2%.

As to `COc1ccc(Br)cc1/C=C/C(=O)Nc1nc2ccc(C)cc2s1`, the displacement came to -22.6%.

In the case of `CCOc1ccc(/C=C2/SC(NC(C)=O)=NC2=O)cc1OCC`, the displacement is 54.6%.

For `C=CCN1C(=O)/C(=C\c2ccc(-c3cc(Cl)ccc3Cl)o2)SC1=S`, the displacement turned out to be 65.4%.

As for `COC(=O)c1c(NC(=O)/C=C/c2ccco2)sc(C)c1C`, the displacement turned out to be -12.6%.

As for `O=C(Nc1cccnc1)c1ccc(-c2ccccc2[N+](=O)[O-])o1`, the displacement was found to be 48.4%.

On to `O=C(NCc1ccc2c(c1)OCO2)c1ccc(F)cc1`, for which the displacement is 11.2%.

`CC(C)NC(=O)C12CC3CC(C1)CC(C(=O)NC(C)C)(C3)C2`: the displacement came out at 1.3%.

With `O=C(Nc1cccc(-c2nc3cc(Cl)ccc3o2)c1)c1ccc(Cl)cc1`, the displacement is 0.2%.

Consider `CN(C)/C=C/C=C/C(=O)c1ccc(/C=C/C=C/N(C)C)o1`, for which the displacement was 36.1%.

Turning to `COc1ccc(C(=O)/C=C/c2ccc(-c3ccc([N+](=O)[O-])cc3)o2)cc1`, the displacement was 133%.

Turning to `COc1ccc(NC(=O)c2cc(-c3ccc(OC)cc3OC)nc3ccccc23)c(OC)c1`, the displacement worked out at -0.8%.

For `O=C(Nc1nc(-c2ccc([N+](=O)[O-])cc2)cs1)c1ccccc1F`, the displacement worked out at 113%.

With `CC1(C)Nc2ccccc2N(Cc2ccc(Cl)c(Cl)c2)C1=O`, the displacement came to -7.9%.

In the case of `O=c1/c(=C\c2ccc(OS(=O)(=O)c3cccc([N+](=O)[O-])c3)cc2)sc2nc3ccccc3n12`, the displacement was determined as -6.5%.

As to `COc1cc(NS(=O)(=O)c2ccc(C)cc2)cc(OC)c1O`, the displacement amounted to 13.5%.

For the molecule `COC(=O)c1ccccc1NC(=O)CSc1nnc(-c2cccc(F)c2)n1-c1ccccc1`, the displacement was -1.1%.

As for `O=c1/c(=C/c2ccccn2)sc2nc3ccccc3n12`, the displacement stood at 102%.

In the case of `O=C(N/N=C/c1ccc(O)c(O)c1)c1cccc(F)c1`, the displacement is -6.6%.

With `O=C1/C(=C/C2CC=CCC2)SC(=S)N1C1CCS(=O)(=O)C1` (stereo unspecified), the displacement was determined as 9.6%.

For `O=c1oc2c3c4c(cc2cc1CCO)CCCN4CCC3`, the displacement amounted to 75.8%.

As for `Cc1ccc(OCC(=O)N2CCCc3ccccc32)c(C)c1`, the displacement is 6%.

Regarding `O=C1NC(=O)N(c2ccccc2)C(=O)/C1=C\c1ccc(-c2ccc([N+](=O)[O-])cc2Cl)o1`, the displacement was 11.5%.

As for `CCOc1ccc(/C=C2/C(=O)NC(=O)N(c3ccc(OC)cc3)C2=O)c(OCC)c1`, the displacement was -4%.

On to `COc1cccc(NC(=O)CCCN2C(=O)c3cccc4cccc(c34)C2=O)c1`, for which the displacement is 6.9%.

Regarding `COc1ccc(Br)cc1C(=O)Nc1ccc(C)cc1[N+](=O)[O-]`, the displacement is 27.4%.

`O=C(NCC1CCCO1)/C(=C/c1ccc(-c2ccccc2Cl)o1)NC(=O)c1ccccc1` (stereo unspecified): the displacement was 19.7%.

Regarding `Cc1cc(/C=N/NC(=O)c2ccccn2)c(C)n1-c1cccc(Cl)c1`, the displacement amounted to -15.5%.

For the molecule `CCOC(=O)C1=C(C)N=c2s/c(=C\c3ccc(C(C)=O)cc3)c(=O)n2C1c1ccccc1` (stereo unspecified), the displacement is 76.2%.

Turning to `O=c1oc(-c2ccco2)nc2ccccc12`, the displacement was determined as 15.9%.

For `CC(=O)N(c1ccc(Br)cc1)C1SC(=O)N(c2cccc(C)c2)C1=O` (stereo unspecified), the displacement amounted to -0.5%.

With `O=C(c1sc2ccccc2c1Cl)N1CCN(Cc2ccc3c(c2)OCO3)CC1`, the displacement was 0.4%.

On to `N#C/C(=C/c1ccc(I)o1)c1ccc(Cl)cc1`, for which the displacement is -24.1%.

Turning to `Cc1ccc(-c2nc3ccccc3o2)cc1NC(=O)c1cccc(Cl)c1`, the displacement is 17%.

Turning to `Cc1ccc(CNC(=O)C(=O)NC(C)C)cc1`, the displacement is 4.4%.

Turning to `CC1=NN(C(=O)c2ccc([N+](=O)[O-])cc2)C(O)(C(F)(F)F)C1` (stereo unspecified), the displacement turned out to be 6.8%.

As for `CC(=O)c1c(C(=O)O)cccc1C(=O)O`, the displacement came to 4.4%.

As to `CS(=O)(=O)N(CC(=O)Nc1cccc(Br)c1)c1ccc(Oc2ccccc2)cc1`, the displacement was 1.9%.

Take `O=C(Nc1ccc(Cl)c(Cl)c1)c1ccc([N+](=O)[O-])o1`: the displacement was -8%.

For the molecule `COc1ccc(CN2CCN(C3CCC(c4ccccc4)CC3)CC2)c(OC)c1OC` (stereo unspecified), the displacement was -12%.

With `Cc1cc(C)cc(-n2c(O)c(/C=C3\C=Nc4ccccc43)c(=O)[nH]c2=O)c1`, the displacement was 71.2%.

For `COc1ccccc1/C=C1\SC(=N)N(c2ccc(F)cc2)C1=O`, the displacement turned out to be -8.6%.

For `COc1cc(/C=c2\sc3nc4ccccc4n3c2=O)cc(Cl)c1OCCOc1ccc(Br)cc1`, the displacement turned out to be -2.9%.

For the molecule `CCOC(=O)c1c(NC(=O)COc2cc(Cl)ccc2Cl)sc(C)c1C`, the displacement is -8%.

For the molecule `COc1ccc(/C=C2/SC(=O)N(c3ccccc3)C2=O)c(OC)c1`, the displacement turned out to be 5.9%.

Regarding `COc1ccc(Br)cc1C(=O)Nc1ccc(-c2nc3ccccc3o2)cc1`, the displacement came to 134%.

As for `COc1ccc(/C(O)=C/c2nc3ccccc3[nH]c2=O)cc1`, the displacement was 6.8%.

`CCOc1ccc(C=Nc2ccc3c(c2)nc(C)n3C)cc1`: the displacement came to 6.5%.

Turning to `O=C1c2ccccc2-n2c1cc(C=Nc1ccc(Cl)cc1)c2O`, the displacement was found to be 112%.

On to `Cc1cc(/C=C2/NC(=O)NC2=O)c(C)n1-c1cccc(Cl)c1`, for which the displacement is 10%.

For `COc1ccc(-c2csc(-c3cc4cc(Cl)cc(Cl)c4oc3=O)n2)cc1`, the displacement amounted to 75%.

For the molecule `COc1ccc(NC(=O)C2=C(C)NC(=O)NC2c2cccc(Cl)c2)cc1` (stereo unspecified), the displacement stood at 83.7%.

With `COc1ccc(-c2nnc(SCC(=O)Nc3ccc(C)cc3Br)o2)cc1`, the displacement was determined as 14.5%.

Turning to `CCOc1cc(C2C(C(=O)OC)=C(C)NC(C)=C2C(=O)OC)ccc1O`, the displacement was 0.1%.

Regarding `CCOc1ccccc1NC(=S)NCc1ccccc1`, the displacement stood at 3.9%.

Take `COc1ccc(Cn2c(O)c(/C=C3\C=CC=N3)c(=O)[nH]c2=O)cc1`: the displacement turned out to be 12.5%.

Consider `O=C1C(=Cc2ccc(-c3ccccc3[N+](=O)[O-])o2)C(=O)c2ccccc21`, for which the displacement was -3.3%.

Consider `O=c1c2c(nc3cc(-c4cccs4)[nH]n13)CCCC2`, for which the displacement came out at 20.5%.

For `CCOC(=O)C1=C(C)N=c2s/c(=C\c3ccc(I)cc3)c(=O)n2C1c1ccc(OC)c(OC)c1` (stereo unspecified), the displacement worked out at 111%.

Regarding `CN1C(=O)/C(=C\c2cn(Cc3ccccc3)c3ccccc23)SC1=S`, the displacement came to 8.3%.

In the case of `C=CCN1C(=O)/C(=C\c2ccc(-c3ccc(Cl)c(Cl)c3)o2)SC1=S`, the displacement was 50.1%.

As to `COc1ccc(C2=C/C(=C\c3ccc(OC(C)=O)c(OC)c3)C(=O)O2)cc1`, the displacement turned out to be 39.4%.

For the origin of these results see PubChem BioAssay AID1240 (Sanford-Burnham Center for Chemical Genomics, 2008).
